# A selection: hits, their analogues and other compounds. The true share with any hit is near 7.5%.
# Rab9 prom act: activates the Rab9 promoter. Huh7 Rab9 promoter-luciferase reporter, luminescence, 24 h. Potency, µM (titrated, usually from 9.22 µM), for the others: top-dose activation, negative = inhibition, most hits filed as activators. 320,000 tested, 2.8% active. AID 485297; further: % of control where 0% means no effect; nearly all actives have a fitted effect of over 60% in size
#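 Rab9 promoter-driven luciferase in stably transfected Huh7 cells; 1500 cells/well rested 2 h, exposed to compound in DMSO for 24 h at 37 °C, 5% CO2. Luminescence read 10 min after adding luciferase reagent at ambient temperature.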
# SMN2 splice up: SMN2 splice variant enhancement; HEK293 SMN2-luciferase splicing reporter, luminescence, 30-36 h; Potency, µM (doses to about 46.1 µM), for the others: at the highest dose activity change, positive = activation, most hits filed as activators; 210,000 tested, 2.8% active; AID 1458; further: % of control where 0% means no effect; nearly all actives have a fitted effect of over 55% in size
#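 qHTS luciferase splicing reporter: luminescence rises when SMN2 exon 7 is included in transfected HEK293 cells. Compound exposure lasted 30-36 h at 37C, with 4.5 mM final sodium butyrate as control, followed by a ONE-Glo read.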
# Luc counter: Kinase-Glo luciferase inhibition (counter-screen); Q27757; Potency, µM (top dose mostly 38.3 µM), inactives show at the top dose activity change, negative = inhibition, actives largely listed as inhibitors; AID 1379; Kinase-Glo luciferase, ATP luminescence, 8 min; 200,000 tested, 0.28% active; further: on the % scale 0 is the no-effect control and ±100 the full control effect; nearly all actives have a fitted effect of over 60% in size
#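 Compound is pinned into ATP-containing buffer (10 uM ATP, imidazole pH 7.2, 7 mM MgCl2). Kinase-Glo luciferase reagent is then added. Light output is recorded following an 8-min room-temperature incubation.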
# FLuc counter: counter-screen for miR-21 project: firefly luciferase inhibitors or activators | P08659 | purified FLuc, Km substrates, luminescence inhibition | Potency, µM (series often up to 57.5 µM), for inactives: at the top dose activity change, negative = inhibition, usual class: inhibitors | 360,000 tested, 6.9% active;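 further: plate controls were vehicle for no effect and reference inhibitor for full effect; nearly all actives have a fitted effect of over 55% in size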
# Target sequence (P08659 whole entry, looked up): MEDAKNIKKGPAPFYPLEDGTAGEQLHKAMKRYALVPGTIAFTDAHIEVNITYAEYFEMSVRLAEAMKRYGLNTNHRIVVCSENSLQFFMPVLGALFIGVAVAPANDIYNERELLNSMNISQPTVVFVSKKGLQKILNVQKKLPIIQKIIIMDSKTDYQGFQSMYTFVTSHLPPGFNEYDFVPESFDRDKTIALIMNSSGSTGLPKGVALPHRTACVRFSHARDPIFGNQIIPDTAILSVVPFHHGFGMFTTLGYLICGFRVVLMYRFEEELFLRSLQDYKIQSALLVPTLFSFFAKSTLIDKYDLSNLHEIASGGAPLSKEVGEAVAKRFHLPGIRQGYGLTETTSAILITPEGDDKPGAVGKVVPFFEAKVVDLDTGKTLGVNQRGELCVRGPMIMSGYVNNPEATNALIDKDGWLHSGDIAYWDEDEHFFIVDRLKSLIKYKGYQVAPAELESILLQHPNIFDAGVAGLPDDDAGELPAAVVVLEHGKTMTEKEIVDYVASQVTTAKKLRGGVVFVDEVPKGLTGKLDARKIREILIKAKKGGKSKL
#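 Purified P. pyralis luciferase, 10 nM final, with Km-level 10 uM D-luciferin and 10 uM ATP in 50 mM Tris acetate pH 7.5, 10 mM Mg acetate, 0.01% Tween-20, 0.05% BSA; 6-point qHTS titration about 60 µM downward; luminescence read.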
# ELG1 genotox: induces genotoxicity in HEK293T cells with luciferase-tagged ELG1 | HEK293T ELG1-luciferase reporter, luminescence, 16 h | Potency, µM (series often up to 46 µM), inactives show top-dose activity change, positive = activation, hits mostly activators | 330,000 tested, 1.3% active | AID 504466; further: % of control where 0% means no effect; nearly all actives have a fitted effect of over 60% in size
#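 After overnight (16 hr) compound treatment at 37 °C, ELG1-luciferase HEK293T cells were lysed with ONE-Glo; luminescence quantified 30 min later at room temperature.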
# NPC1 promoter act: activators of NPC1 promoter; Huh7 NPC1 promoter luciferase reporter, 24 h; Potency, µM (series often up to 9.22 µM), for inactives: at the highest dose activation, most hits filed as activators; 320,000 tested, 2.4% active; AID 485313; further: % of control where 0% means no effect; nearly all actives have a fitted effect of over 60% in size
#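 Readout is luciferase luminescence, reflecting NPC1 promoter activation in stably transfected Huh7 cells after 24 h compound exposure at 37 °C in reduced-serum medium with 10% FBS.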
# * hit, by the source's call; u = inconclusive; x = no result given; ! = not active in a repeat. The call rests on the fitted dose curve; in most records, active means well fitted curve in the direction sought with a large enough effect; inconclusive means small, poorly fitted or top-dose-only effect, or another doubt; inactive means no such curve, though single readings can be large; an effect the other way counts as inactive or inconclusive. Potency means the concentration at half of the fitted maximal effect.
SMILES,Rab9 prom act,SMN2 splice up,Luc counter,FLuc counter,ELG1 genotox,NPC1 promoter act
Cc1cccn2c(=O)c(C(=O)NCc3cccc(F)c3)cnc12,x,x,x,-10%,x,x
CC(C)c1ccc(Nc2ncccc2C(=O)O)cc1,0.4µM*,16µM*,-7%,2.7µM*,u,0.63µM*
COCCNC(=O)CCc1nnc(C2(c3ccc(Cl)cc3)CCC2)o1,5%,x,4%,3%,2%,-4%
C/C(=N\NC(=O)OC(C)(C)C)c1ccc(-n2ccnc2)cc1,1%,4%,1%,-3%,0%,-1%
CCN1C(=O)CC(NCc2ccc(S(N)(=O)=O)cc2)C1=O (stereo not given),3%,x,x,-1%,-3%,1%
COc1ccc(F)cc1S(=O)(=O)Nc1cccc(-c2ccc(N3CCCCCC3)nn2)c1,x,x,x,9.5µM*,x,x
Oc1c(Br)cc(/C=N/Nc2ccc(Cl)nn2)cc1Br,-6%,x,x,-5%,-1%,0%
NC(=O)c1c(NC(=O)c2cccnc2)sc2c1CCCCC2,2.5µM*,x,x,1.7µM*,u,2.2µM*
Cc1cc(-c2ccc(N=Nc3c(S(=O)(=O)O)cc4cc(S(=O)(=O)O)cc(N)c4c3O)c(C)c2)ccc1N=Nc1c(S(=O)(=O)O)cc2cc(S(=O)(=O)O)cc(N)c2c1O,-12%,x,x,21µM*,-44%,-13%
COc1cccc(CN2C(=O)c3ccccc3Sc3ccc(C(=O)NCCc4ccc(Cl)cc4)cc32)c1,x,-1%,x,-2%,x,x
Cc1ccc(-c2noc(C3CCCCC3)n2)cc1,u,22%,1%,u,u,4µM*
CC(=O)c1cccc(NC(=O)CCCSc2ccccc2)c1,-3%,x,x,u,0%,0%
CN(CC(=O)Nc1cccc(F)c1)C(=O)CCCN1C(=O)c2cccc3cccc(c23)C1=O,1%,x,x,u,1%,7%
CCN(CC(=O)Nc1ccc(NC(C)=O)cc1)C(=O)c1ccc(N2CCC(C)CC2)c([N+](=O)[O-])c1,-1%,x,x,17µM*,0%,-1%
CN(C)S(=O)(=O)Oc1cccc(C(=O)Nc2ccccc2Cl)c1,5.6µM*,12%,1%,21µM*,u,28%
O=C(Nc1nc2ccc(S(=O)(=O)N3CCOCC3)cc2s1)c1cccs1,28%,x,x,19µM*,3%,27%
Cc1ccc(NC(=O)c2ccccc2)cc1,2.2µM*,14µM*,-16%,6µM*,u,2µM*
CC1S/C(=N/N=C/c2cccs2)NC1=O (stereo not given),2%,x,x,u,14%,0%
N#CC1=C(N)Oc2c(ccc3ccccc23)C1c1ccsc1 (stereo not given),-23%,-29%,2%,u,15µM*,-5%
Oc1[nH]c2ccccc2c1N=Nc1ccccc1,u,x,x,6µM*,u,4%
CCOc1ccccc1NC(=O)c1ccc(NC(=O)c2ccco2)cc1,-2%,-8%,9%,-3%,1%,3%
O=C(NCCc1cccs1)c1ccc(Cl)cc1,0.32µM*,x,x,1.2µM*,u,0.35µM*
O=C(NCC(F)(F)F)c1ccc(S(=O)(=O)N2CCN(C(=O)C3CCCO3)CC2)cc1 (stereo not given),0%,x,x,-2%,0%,0%
CCOC(=O)c1c(C)[nH]c(C(=O)N/N=C\c2ccccc2O)c1C,-6%,-78%,-1%,6.7µM*,u,-7%
COC(=O)c1ccccc1NC(=O)c1cccc(COc2ccccc2Cl)c1,0.45µM*,11µM*,-1%,17µM*,u,u
N#C/C(=C/c1ccccc1)C(=O)NCc1ccccc1,-9%,-13%,0%,u,9%,-2%
CCOc1ccc(NS(=O)(=O)c2ccc3[nH]cc(C(=O)NCCOC)c(=O)c3c2)cc1,2µM*,13µM*!,4%,11µM*!,u,2.5µM*
COc1ccc(-n2nc(C(=O)NCC(=O)O)c3ccccc3c2=O)cc1,-2%,x,x,2%,0%,2%
Cn1nccc1C(=O)Oc1ccc(/C=N/NC(=O)c2ccccc2O)cc1,9%,-17%,-2%,17µM*,2%,-1%
